High-throughput results deposited in PubChem by Broad Institute.
aSyn 5UTR act = Activators via SNCA 5'UTR binding, MLPCN. hit rate 7.1% among 300,000. alpha-synuclein 5'UTR reporter, activators screen. activity score, % (tested at 7.5 µM), hits read low; in the data active means activity score below about -60%
* = called active by the depositor. The list is a sample of the results.

SMILES	aSyn 5UTR act
O=C(Nc1ccccn1)c1ccc(Br)c(S(=O)(=O)N2CCCC2)c1	-65*
CC(C)NC(=O)c1ccc2c3n(nc2c1)-c1ccccc1CO3	52
COc1ccc(C(C#N)=C2C=CC(=NO)C=C2)cc1	-148*
Cc1ccc(O)c(NC(=O)c2noc3c2CCCCC3)c1	-184*
COc1ccc2nc3ccccc3nc2c1N	-67*
O=C(NCc1ccco1)c1ccc(Cn2c(=O)c3ccccc3n(Cc3cccc(Cl)c3)c2=O)cc1	64
CC(C)c1cc(C(=O)NC2CCCCC2)no1	-148*
COc1ccc(/C=C/C(=O)NC(=S)NNC(=O)c2cnccn2)cc1	75
C=COC(=O)c1sc2nc(C)cc(C)c2c1N	-62*
COc1ccc(Cc2[nH]n3c(=O)cc(C(C)C)nc3c2-c2ccccc2)cc1	72
c1ccc(CSc2nnc(Cc3ccccc3)o2)cc1	-71*
O=C(Nc1cc(F)c(Br)cc1F)c1ccc(Cl)cc1	-152*
Cn1nnnc1SCc1nnc(-c2ccc(Cl)cc2)o1	-75*
Cc1ccc(NC(=O)Nc2ncnc3nc[nH]c23)cc1	-106*
COc1ccc(-c2nn(-c3ccccc3)cc2/C=N/NS(=O)(=O)c2ccccc2)cc1	-62*
COc1ccc(/C(N)=N/OC(=O)c2ccc(C)c([N+](=O)[O-])c2)cc1OC	-126*
O=[N+]([O-])c1cc2c(cc1/C=N/Nc1nc(Nc3ccccc3)nc(N3CCCCC3)n1)OCO2	-63*
CCC(CC)C(=O)Nc1cccc(C(=O)Nc2ccc3c(c2)OCO3)c1	-121*
Cc1cc(=O)[nH]c2n[nH]c(-c3ccccc3)c12	-63*
CC(C)(C)Cc1nnc(NC(=O)CSc2ccccc2)s1	-137*
CC1C(=O)C(C)C(c2ccc(Cl)cc2)NC1c1ccc(Cl)cc1 (stereo unspecified)	68
CCC1CCCCN1C(=O)c1ccc(OC2CCN(C(=O)CCOC)CC2)cc1 (stereo unspecified)	-82*
C/C(=N\NC(=O)c1c(Br)cnn1C)c1ccc(NC(=O)c2ccc(F)cc2)cc1	-108*
CC1=CC(C)=Nc2ccc(C)cc2N1	-63*
CC(=O)c1ccc(NC(=O)c2ccc([N+](=O)[O-])o2)cc1	-355*
SMILES	aSyn 5UTR act
NC(=O)c1c(NC(=O)c2ccc([N+](=O)[O-])o2)sc2c1CCCC2	95
O=C(/C=C/c1c(F)cccc1Cl)Nc1ncccn1	-228*
CCN=C1S/C(=C\c2ccc(Sc3ccc(Cl)cc3)o2)C(=O)N1CC	57
CC1CCCCN1C(=O)COC(=O)c1n[nH]c2ccccc12 (stereo unspecified)	-73*
Nc1nonc1-n1nnc(C(=O)N/N=C/c2ccc(OCc3ccc(F)cc3)cc2)c1COc1ccccc1	-122*
O=C(Nc1cccc([N+](=O)[O-])c1)c1ccc(CN2CCOCC2)cc1	-124*
Cc1ccc(N/C(=C\C(=O)c2ccccc2)C(=O)O)cc1	-158*
COc1ccc(C)cc1NC(=O)c1cc2ccccc2o1	-147*
COc1ccccc1-c1cc(C(=O)Nc2ccccc2SC)no1	-96*
C/C=C/c1ccc(OCCOc2cc(C=O)ccc2OC)c(OC)c1	-105*
c1ccc(Cn2ccc(-c3cnc(-c4ccccc4)s3)n2)cc1	-106*
Cc1ccc(C(=O)Nc2cccc(C(F)(F)F)c2)cc1NC(=O)c1nccnc1N	78
Cc1cc(C(=O)CSc2nnnn2-c2ccccc2)c(C)n1CC1CCCO1 (stereo unspecified)	-105*
CS(=O)(=O)c1nc(-c2cccs2)cc(C(F)(F)F)n1	-90*
CC(Nc1ccc2c(c1)OCCO2)C(=O)N1CCc2ccccc21 (stereo unspecified)	-65*
C/C(=N\NC(=O)c1c(C)nc2ccccn12)c1ccco1	-139*
COc1cccc(-c2nc(=S)c3c(n2Cc2ccco2)CCCC3)c1	-89*
COC(=O)c1ccc(C(=O)N=c2sccn2C)cc1	-148*
COc1ccc(-n2c(C)cc(-c3cn4cccc(C)c4n3)c2C)cc1	-79*
O=C(OCn1ncc(Br)c(Br)c1=O)c1ccc(F)cc1	64
O=C(c1cc(COc2ccc3c(c2)CCCC3)on1)N1CCCC1	-118*
O=C1CN(C(=O)OCc2ccccc2)c2ccccc2N1	-89*
O=[N+]([O-])c1ccc2cn(-c3ccccc3)nc2c1	-200*
O=C(/C(=C(\O)c1ccccc1)c1nc2ccccc2[nH]1)c1ccccc1	-108*
COc1ccc2[nH]cc(C(=O)CN3CCC(C)CC3)c2c1	-177*
SMILES	aSyn 5UTR act
COc1ccc(OC)c(C2C3=C(COC3=O)Nc3cc4c(cc32)OCO4)c1 (stereo unspecified)	89
Cc1cccc(OCC(=O)O/N=C(\N)c2ccccn2)c1	-116*
O=C(/C=C/c1ccccc1)c1ccccn1	-135*
O=C(NC(Nc1ncc(S(=O)(=O)c2ccc([N+](=O)[O-])cc2)s1)(C(F)(F)F)C(F)(F)F)c1ccc(Cl)cc1	73
Cc1ccc(NC(=O)c2cccc3cccnc23)cc1	-91*
Fc1ccccc1CSCc1nc2ccccc2[nH]1	-133*
Clc1nc2ccccc2cc1/C=N/Nc1nc2ccccc2[nH]1	-97*
CCCCN(CC)CCNC(=O)c1cc2c(=O)n(C)c3ccccc3c2s1	-67*
O=C(CNCc1ccccc1)Nc1ccc(Cl)cc1	-82*
CN1CCN(C2=C(Cl)C(=O)N(C3CCCCC3)C2=O)CC1	-84*
O=C1/C(=C/c2ccc(O)c(O)c2)SC(=S)N1Nc1ccccc1	-146*
Cc1nnc(SCc2cccc3ccccc23)s1	-90*
Cc1cccc(Nc2cc(C)c3c(O)cccc3n2)c1C	-101*
Cc1cc(C)c(OCC(=O)Nc2cc(C(=O)O)cc(C(=O)O)c2)cc1C	-129*
CC1CCCCN1CCCNC(=O)c1ccc2nc(N3CCCCC3)sc2c1 (stereo unspecified)	-326*
c1ccc(-c2csc(N3CCN(c4ccccn4)CC3)n2)cc1	-77*
C=CCn1c(=O)c(C(=O)Nc2ccccc2C)c(O)c2ccccc21	-156*
COc1ccc(Cc2nc3ccc(C(=O)NCc4cc(C)no4)cc3o2)cc1	-104*
O=C1OC(c2ccccc2)=C/C1=C\N1CCOCC1	-67*
COc1ccccc1C1=NOC(C)(c2sc(-c3ccc(Cl)cc3)nc2C)C1 (stereo unspecified)	-70*
CCOC(=O)c1cc([N+](=O)[O-])sc1NC(=O)c1ccc(S(=O)(=O)N2CC3(C)CC2CC(C)(C)C3)cc1 (stereo unspecified)	55
Nc1ccccc1-c1nnc(SCc2ccccc2Cl)[nH]c1=O	-69*
CCNC(=S)N/N=C/c1cc(C)n(-c2ccc(Cl)cc2)c1C	-125*
[O-][n+]1onc2c1CCc1nnccc1-2	-86*
COc1nc(NCCO)nc(Nc2ccccc2F)n1	-97*
SMILES	aSyn 5UTR act
CCOC(=O)c1c(-c2ccc(-c3ccccc3)cc2)csc1NC(=O)CNCCN(C)C	101
Cc1cccc(C(=O)O/N=C(\N)c2ccc(Br)cc2)c1	-211*
COc1c(C)cccc1C(=O)Nc1ccc(N2CCOCC2)c(Cl)c1	-173*
CN(C)c1ccnc2sc(C(=O)c3ccc(Br)cc3)c(N)c12	-85*
CC(=O)N1CCN(c2ccc(NC(=O)c3cccc(C)c3)cc2)CC1	-73*
COc1ccccc1NC(=O)c1cc2ccc(O)cc2o/c1=N\O	-97*
CCC(=O)N1N=C(c2ccc(NS(C)(=O)=O)cc2)CC1c1ccc(N(C)C)cc1 (stereo unspecified)	-102*
CN(C)c1ccc(C2Nc3cccc4cccc(c34)N2)cc1	-94*
O=C(CCCc1nc(-c2ccccc2Cl)no1)NC1CCCC1	99
COc1ccc(-c2csc(Nc3cccc(C)n3)n2)cc1C	-216*
